# The supplement of paper PMC6992640
# Where a name gives a salt, the structure may show the parent alone.
# Tested on: WHIM30 (cells of a triple-negative basal-like breast cancer xenograft)
# Test: cell viability of combination (% of vehicle); higher = less cytotoxic
# Settings: 1 µM; 72 h; partner dose: 10 nM
# Method: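 PDX cells were treated for 72 h with each drug at 1 µM plus carfilzomib (10 nM; 100 nM for WHIM2). Luciferase viability is expressed as percent of vehicle.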
row,SMILES,cell viability of combination
1,COC(=O)C1=C(C)NC(C)=C(C(=O)OCCN(C)Cc2ccccc2)C1c1cccc([N+](=O)[O-])c1.Cl (stereo not given) [Nicardipine HCl] + CC(C)C[C@H](NC(=O)[C@H](CCc1ccccc1)NC(=O)CN1CCOCC1)C(=O)N[C@@H](Cc1ccccc1)C(=O)N[C@@H](CC(C)C)C(=O)[C@@]1(C)CO1 [Carfilzomib],13.8
2,CN(C)CCOc1ccc(C(=C(CCCl)c2ccccc2)c2ccccc2)cc1.O=C(O)CC(O)(CC(=O)O)C(=O)O [Toremifene Citrate] + CC(C)C[C@H](NC(=O)[C@H](CCc1ccccc1)NC(=O)CN1CCOCC1)C(=O)N[C@@H](Cc1ccccc1)C(=O)N[C@@H](CC(C)C)C(=O)[C@@]1(C)CO1 [Carfilzomib],17.1
3,COc1ccc2c(O[C@H]3CC4C(=O)N(C)CCCC/C=C\[C@H]5C[C@@]5(C(=O)NS(=O)(=O)C5CC5)NC(=O)[C@@H]4C3)cc(-c3nc(C(C)C)cs3)nc2c1C (stereo not given in full) [Simeprevir] + CC(C)C[C@H](NC(=O)[C@H](CCc1ccccc1)NC(=O)CN1CCOCC1)C(=O)N[C@@H](Cc1ccccc1)C(=O)N[C@@H](CC(C)C)C(=O)[C@@]1(C)CO1 [Carfilzomib],22.1
4,CCN(CC)CCNC(=O)c1c(C)[nH]c(C=C2C(=O)Nc3ccc(F)cc32)c1C.O=C(O)CC(O)C(=O)O [Sunitinib malate] + CC(C)C[C@H](NC(=O)[C@H](CCc1ccccc1)NC(=O)CN1CCOCC1)C(=O)N[C@@H](Cc1ccccc1)C(=O)N[C@@H](CC(C)C)C(=O)[C@@]1(C)CO1 [Carfilzomib],33.1
5,CC(C)CC(NC(=O)C(NC(=O)c1cccc(-c2ccccc2)n1)C(C)O)B(O)O (stereo not given) + CC(C)C[C@H](NC(=O)[C@H](CCc1ccccc1)NC(=O)CN1CCOCC1)C(=O)N[C@@H](Cc1ccccc1)C(=O)N[C@@H](CC(C)C)C(=O)[C@@]1(C)CO1 [Carfilzomib],8.71
6,Cl.OC(c1cc(C(F)(F)F)nc2c(C(F)(F)F)cccc12)C1CCCCN1 (stereo not given) [Mefloquine hydrochloride] + CC(C)C[C@H](NC(=O)[C@H](CCc1ccccc1)NC(=O)CN1CCOCC1)C(=O)N[C@@H](Cc1ccccc1)C(=O)N[C@@H](CC(C)C)C(=O)[C@@]1(C)CO1 [Carfilzomib],20.3
7,CNC1CCC(c2ccc(Cl)c(Cl)c2)c2ccccc21.Cl (stereo not given) [Sertraline HCl] + CC(C)C[C@H](NC(=O)[C@H](CCc1ccccc1)NC(=O)CN1CCOCC1)C(=O)N[C@@H](Cc1ccccc1)C(=O)N[C@@H](CC(C)C)C(=O)[C@@]1(C)CO1 [Carfilzomib],11
8,CS(=O)(=O)O.Cc1c(O)cccc1C(=O)NC(CSc1ccccc1)C(O)CN1CC2CCCCC2CC1C(=O)NC(C)(C)C (stereo not given) [Nelfinavir Mesylate] + CC(C)C[C@H](NC(=O)[C@H](CCc1ccccc1)NC(=O)CN1CCOCC1)C(=O)N[C@@H](Cc1ccccc1)C(=O)N[C@@H](CC(C)C)C(=O)[C@@]1(C)CO1 [Carfilzomib],26.7
9,Cc1ccc(NC(=O)c2ccc(CN3CCN(C)CC3)cc2)cc1Nc1nc(-c2cccnc2)cs1 [Masitinib (AB1010)] + CC(C)C[C@H](NC(=O)[C@H](CCc1ccccc1)NC(=O)CN1CCOCC1)C(=O)N[C@@H](Cc1ccccc1)C(=O)N[C@@H](CC(C)C)C(=O)[C@@]1(C)CO1 [Carfilzomib],28.7
10,COc1nc2ccc(Br)cc2cc1[C@@H](c1ccccc1)[C@@](O)(CCN(C)C)c1cccc2ccccc12 [Bedaquiline fumarate] + CC(C)C[C@H](NC(=O)[C@H](CCc1ccccc1)NC(=O)CN1CCOCC1)C(=O)N[C@@H](Cc1ccccc1)C(=O)N[C@@H](CC(C)C)C(=O)[C@@]1(C)CO1 [Carfilzomib],22.5
11,CC[C@H](C)[C@H]1O[C@]2(CC[C@@H]1C)C[C@@H]1C[C@@H](C/C=C(\C)[C@@H](O[C@H]3C[C@H](OC)[C@@H](O[C@H]4C[C@H](OC)[C@@H](O)[C@H](C)O4)[C@H](C)O3)[C@@H](C)/C=C/C=C3\CO[C@@H]4[C@H](O)C(C)=C[C@@H](C(=O)O1)[C@]34O)O2 [Ivermectin] + CC(C)C[C@H](NC(=O)[C@H](CCc1ccccc1)NC(=O)CN1CCOCC1)C(=O)N[C@@H](Cc1ccccc1)C(=O)N[C@@H](CC(C)C)C(=O)[C@@]1(C)CO1 [Carfilzomib],20.6
12,Cc1ccc(C(=O)N(CCCN)C(c2nc3cc(Cl)ccc3c(=O)n2Cc2ccccc2)C(C)C)cc1 (stereo not given) + CC(C)C[C@H](NC(=O)[C@H](CCc1ccccc1)NC(=O)CN1CCOCC1)C(=O)N[C@@H](Cc1ccccc1)C(=O)N[C@@H](CC(C)C)C(=O)[C@@]1(C)CO1 [Carfilzomib],19.6
13,CO[C@H]1C[C@@H]2CC[C@@H](C)[C@@](O)(O2)C(=O)C(=O)N2CCCC[C@H]2C(=O)O[C@H]([C@H](C)C[C@@H]2CC[C@@H](OC(=O)C(C)(CO)CO)[C@H](OC)C2)CC(=O)[C@H](C)/C=C(\C)[C@@H](O)[C@@H](OC)C(=O)[C@H](C)C[C@H](C)/C=C/C=C/C=C/1C [Temsirolimus] + CC(C)C[C@H](NC(=O)[C@H](CCc1ccccc1)NC(=O)CN1CCOCC1)C(=O)N[C@@H](Cc1ccccc1)C(=O)N[C@@H](CC(C)C)C(=O)[C@@]1(C)CO1 [Carfilzomib],23.9
14,Cl.Fc1ccc(C2CCNCC2COc2ccc3c(c2)OCO3)cc1 (stereo not given) [Paroxetine HCl] + CC(C)C[C@H](NC(=O)[C@H](CCc1ccccc1)NC(=O)CN1CCOCC1)C(=O)N[C@@H](Cc1ccccc1)C(=O)N[C@@H](CC(C)C)C(=O)[C@@]1(C)CO1 [Carfilzomib],12.9
15,O=C(C=Cn1cnc(-c2cc(C(F)(F)F)cc(C(F)(F)F)c2)n1)NNc1cnccn1 + CC(C)C[C@H](NC(=O)[C@H](CCc1ccccc1)NC(=O)CN1CCOCC1)C(=O)N[C@@H](Cc1ccccc1)C(=O)N[C@@H](CC(C)C)C(=O)[C@@]1(C)CO1 [Carfilzomib],5.58
16,CCCCc1oc2ccc(NS(C)(=O)=O)cc2c1C(=O)c1ccc(OCCCN(CCCC)CCCC)cc1 [Dronedarone] + CC(C)C[C@H](NC(=O)[C@H](CCc1ccccc1)NC(=O)CN1CCOCC1)C(=O)N[C@@H](Cc1ccccc1)C(=O)N[C@@H](CC(C)C)C(=O)[C@@]1(C)CO1 [Carfilzomib],19
17,CCC(NC(=O)C(C)NC)C(=O)N1CC(O)CC1Cc1c(-c2[nH]c3cc(F)ccc3c2CC2CC(O)CN2C(=O)C(CC)NC(=O)C(C)NC)[nH]c2cc(F)ccc12 (stereo not given) + CC(C)C[C@H](NC(=O)[C@H](CCc1ccccc1)NC(=O)CN1CCOCC1)C(=O)N[C@@H](Cc1ccccc1)C(=O)N[C@@H](CC(C)C)C(=O)[C@@]1(C)CO1 [Carfilzomib],11.4
18,C=CC(=O)N1CCC(Oc2cc3c(Nc4ccc(Cl)c(Cl)c4F)ncnc3cc2OC)CC1 [Poziotinib] + CC(C)C[C@H](NC(=O)[C@H](CCc1ccccc1)NC(=O)CN1CCOCC1)C(=O)N[C@@H](Cc1ccccc1)C(=O)N[C@@H](CC(C)C)C(=O)[C@@]1(C)CO1 [Carfilzomib],8.92
19,CC1=CC(=O)c2ccccc2C1=O [Menadione] + CC(C)C[C@H](NC(=O)[C@H](CCc1ccccc1)NC(=O)CN1CCOCC1)C(=O)N[C@@H](Cc1ccccc1)C(=O)N[C@@H](CC(C)C)C(=O)[C@@]1(C)CO1 [Carfilzomib],21.4
20,Nc1ncn(C2OC(CO)C(O)C2O)c(=O)n1 (stereo not given) [5-Azacytidine] + CC(C)C[C@H](NC(=O)[C@H](CCc1ccccc1)NC(=O)CN1CCOCC1)C(=O)N[C@@H](Cc1ccccc1)C(=O)N[C@@H](CC(C)C)C(=O)[C@@]1(C)CO1 [Carfilzomib],20.7
